From PubChem BioAssay
SARS PLpro yeast: SARS-CoV PLP inhibition in yeast; S. cerevisiae expressing SARS-CoV PLpro, growth rescue; Potency, µM (top dose mostly 32.9 µM), hits mostly activators; 0.19% of 330,000 active; AID 485353; calls by dose curve; note: nearly all actives have a fitted effect of over 55% in size
Pf growth 96h: P. falciparum growth inhibition at 96 hour, primary screen for plastid delayed-death inhibitors; P. falciparum luciferase reporter growth, 96 h; Potency, µM (titrated, usually from 28.7 µM), actives largely listed as inhibitors; 6.9% of 320,000 active; AID 504834
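96 h incubation, 37 C, 5% CO2, of luciferase-reporter P. falciparum-infected RBCs (2% hematocrit, 0.05% parasitemia final) with test compounds; endpoint luminescence.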
Sm TGR inh: inhibitors of Schistosoma mansoni thioredoxin glutathione reductase; Potency, µM (doses to about 114 µM), most hits filed as inhibitors; purified TGR, DTNB reduction, TNB absorbance 405 nm; 3% of 360,000 active; Q962Y6; note: nearly all actives have a fitted effect of over 60% in size
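TGR 20 nM + NADPH 100 uM (dispensed conc.), cpd preinc 15 min RT; start with NADPH (500 uM addition) then DTNB (15 mM addition). Kinetic TNB absorbance, 405 nm filter. Four-parameter Hill fit across titration.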
Pf growth 48h: inhibits P. falciparum growth in the first generation, 48 h | 5.9% of 310,000 active | Potency, µM (highest dose often 28.7 µM), most hits filed as inhibitors | AID 504832 | P. falciparum luciferase growth in erythrocytes, 48 h
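Parasite viability was followed by luminescence of a genomically integrated firefly luciferase. Cultures held 0.1% parasitemia at 2% hematocrit (final), incubated under 5% CO2 at 37 C.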
HCMV antiviral: inhibitors of human cytomegalovirus | HFF cells, HCMV-luciferase reporter, 72 h; stronger effect = lower value | activity change, negative = inhibition, % at 57.5 µM | 4.5% of 410,000 active | AID 1259415; in the data active = activity change below about -60%; inconclusive = no clear call, values can overlap the other calls; inactive = above about -39%
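Inhibition of viral replication was scored as loss of reporter luminescence in HFFs infected with HCMV-luciferase (MOI 1 PFU/cell) for 72 h; compounds tested at 2 doses, normalized to buffer and Salinomycin controls.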
HCV inh: blocks hepatitis C virus | Huh7.5.1 HCVcc-Cre infection, luciferase reporter, 44 h | Potency, µM (top dose mostly 41.8 µM), hits mostly inhibitors | 3.4% of 340,000 active
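Luciferase read-out (15 sec integration) after a 15 min room-temperature substrate step quantifies HCVcc-Cre infection. Cells, 1,000 per well, had compound added 4 h post-plating, then virus at ~0.5 moi, and were cultured 44 h.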
Large screens that a line does not name were inactive. Sampled rows, rich in hits. Any-hit rate of the full collection: about 15%. Unless noted, calls come from the whole dose curve; as a rule, active = well fitted curve in the direction sought with a large enough effect; inconclusive = small, poorly fitted or top-dose-only effect, or another doubt; inactive = no such curve, though single readings can be large; an effect the other way counts as inactive or inconclusive.

Cc1cc(C)c2cc(CN(Cc3cccnc3)C(=O)c3ccc(F)cc3)c(Cl)nc2c1	Pf growth 96h inconclusive, Pf growth 48h 1.5µM
OC(c1ccc(F)c(F)c1)c1nc(-c2ccc3ccccc3c2)cs1 (stereo not given)	none (no result: SARS PLpro yeast, Pf growth 96h, Sm TGR inh, Pf growth 48h, HCV inh)
CCCC(C(=O)Nc1cccc(S(=O)(=O)N2CCCC2)c1)c1ccccc1 (stereo not given)	Pf growth 96h 10.4µM, Pf growth 48h inconclusive, HCMV antiviral inconclusive, HCV inh inconclusive (no result: SARS PLpro yeast)
Clc1ccc(-c2ccc(-c3nn4c(-c5ccco5)nnc4s3)o2)cc1	none (no result: SARS PLpro yeast, Pf growth 96h, Sm TGR inh, Pf growth 48h)
Cc1ccc(CN2CCN(CC(=O)N/N=C/c3ccc(C)o3)CC2)cc1	SARS PLpro yeast inconclusive
C/C(=N\Nc1ccc(Cl)c(Cl)c1)c1ccc(-n2ccnc2)cc1	Pf growth 96h 4.7µM, Pf growth 48h 12µM, HCV inh inconclusive
Cc1cc(C)cc(OCC(O)CN2CCC(CN3C(=O)c4cccc5cccc(c45)C3=O)CC2)c1 (stereo not given)	HCMV antiviral -101.4, HCV inh 2.24µM
COc1ccc(C(=O)Nc2cc(-c3cccc(C)c3)nn2-c2ccccc2)cc1	none (no result: SARS PLpro yeast, Pf growth 96h, Pf growth 48h, HCV inh)
CC1CCN(CC(O)CN2c3ccccc3Sc3ccccc32)CC1 (stereo not given)	Pf growth 48h inconclusive, HCV inh inconclusive (no result: HCMV antiviral)
CCOc1cc(C#N)c(NC(=O)Cn2nnc(-c3ccc(C)cc3)n2)cc1OCC	none (no result: SARS PLpro yeast, Pf growth 96h, Pf growth 48h, HCV inh)
Oc1c(C(Nc2nc3ccccc3s2)c2ccco2)ccc2cccnc12 (stereo not given)	Pf growth 96h inconclusive, Sm TGR inh inconclusive, Pf growth 48h 0.1µM, HCMV antiviral -98, HCV inh 2.5µM
CCc1nnc(NC(=O)COc2ccc(N(C)S(=O)(=O)c3ccc(C)cc3)cc2)s1	HCMV antiviral -102
CCOC(=O)CC1(C)Oc2cc(Cl)ccc2N1S(=O)(=O)c1ccc(C)cc1 (stereo not given)	HCMV antiviral -70 (no result: SARS PLpro yeast, Pf growth 96h, Sm TGR inh, Pf growth 48h, HCV inh)
CC(C)(C)c1cc(CN(CCO)CCO)c(O)c(C(C)(C)C)c1	Pf growth 96h inconclusive, Pf growth 48h inconclusive
O=C(NNS(=O)(=O)c1ccccc1)c1cccc(F)c1	Sm TGR inh 56µM
Fc1ccc(Oc2ncccn2)c(F)c1	none
COC(=O)[C@@]12C[C@@H](CC(=O)N3CCN(C(=O)C4CC4)CC3)C(=O)N(Cc3ccccc3)C1=CCC(C)(C)C2	none (no result: SARS PLpro yeast, Pf growth 96h, Sm TGR inh, Pf growth 48h, HCV inh)
Cc1nnc2sc(SCC(=O)Nc3cccc(Cl)c3)nn2c1=O	Pf growth 96h inconclusive
COc1ccc(NC(=O)Cn2nnc(-c3ccccc3NC(=O)c3cccs3)n2)cc1	Pf growth 96h inconclusive, Pf growth 48h 1.9µM, HCV inh inconclusive
CCCn1c2ccc(C)cc2c2nnc(SCCN3CCCCC3)nc21	Pf growth 96h 9.3µM, Pf growth 48h inconclusive, HCV inh 8.9µM
CCN(CC)CCC(c1cc(OC)c(OC)c(OC)c1)c1c(OC)cc(OC)c2ccc(=O)oc12 (stereo not given)	Pf growth 96h inconclusive, Pf growth 48h inconclusive
CCO[C@@H]1OC(C(=O)N2CCN(Cc3ccc4c(c3)OCO4)CC2)=C[C@H](c2ccc(C(F)(F)F)cc2)[C@H]1CCCO	Pf growth 96h 2.3µM, Pf growth 48h 1.5µM, HCV inh inconclusive
CCOc1ccc(NC(=O)CN(C)C(=O)c2sc3ccccc3c2Cl)cc1OCC	HCV inh inconclusive
COc1ccc(-n2nc(C(=O)NCC(=O)N3CCCC3)c3ccccc3c2=O)c(OC)c1	none
CN1CCN(Cc2nc3ccccc3c(=O)n2Cc2nc(-c3ccc4ccccc4c3)cs2)CC1	Pf growth 96h inconclusive, Pf growth 48h 12µM, HCMV antiviral -76, HCV inh 11µM
CCCN(CCC)c1nc(-c2ccccn2)nc2ccccc12	Pf growth 96h 0.33µM, Pf growth 48h 0.83µM, HCMV antiviral -100, HCV inh inconclusive
O=C1CCCN1CC(O)CS(=O)(=O)Cc1ccccc1Cl (stereo not given)	none
CCCCN1C(=O)C(C#N)CC2=C1CC(C)(C)CC2=O (stereo not given)	none (no result: SARS PLpro yeast, Pf growth 96h, Sm TGR inh, Pf growth 48h)
O=C(CSc1nnc(-c2cccs2)n1CC1CCCO1)c1cc2ccccc2o1 (stereo not given)	Pf growth 96h 11.7µM, Sm TGR inh inconclusive
CCc1cc(=O)oc2cc(C)cc(OC(C)C(=O)NCc3ccncc3)c12 (stereo not given)	Pf growth 96h 9.28µM, Pf growth 48h inconclusive, HCV inh inconclusive
COc1cc(OC)c(NC(=O)CS(=O)(=O)Cc2nc(-c3ccc(C)cc3)oc2C)cc1Cl	Pf growth 96h 8.3µM, Sm TGR inh inconclusive, HCV inh inconclusive (no result: Pf growth 48h)
COCCCn1c(=NC(=O)c2ccc3c(c2)OCO3)c(C#N)cc2c(=O)n3cccc(C)c3nc21	Pf growth 48h inconclusive (no result: HCMV antiviral, HCV inh)
COc1ccc(S(=O)(=O)Nc2ccc3c(c2)C(=O)N([C@H](C)CO)C[C@H](C)[C@@H](CN(C)S(=O)(=O)c2ccc(OC)cc2)O3)cc1	HCMV antiviral -92 (no result: SARS PLpro yeast, Pf growth 96h, Sm TGR inh, Pf growth 48h)
CCOC(=O)c1c(S(=O)(=O)NCC(=O)N2CCN(c3cccc(Cl)c3)CC2)c(C)n(C)c1C	none (no result: SARS PLpro yeast, Pf growth 96h, Pf growth 48h, HCV inh)
COc1ccc(-c2nc3ccc(C)cn3c2NCc2ccccc2)cc1SC1CCCCC1	Pf growth 96h 6.6µM, Pf growth 48h 10µM, HCV inh inconclusive (no result: HCMV antiviral)
CCN=C1S/C(=C\c2cn(CC)c3ccccc23)C(=O)N1CC	Pf growth 96h inconclusive, Pf growth 48h inconclusive, HCV inh inconclusive
CCOC(=O)C1=C(N)OC2=C(C(=O)CC(C)(C)C2)C1c1ccc(CC)s1 (stereo not given)	Pf growth 96h 4.1µM, HCMV antiviral inconclusive
COc1cccc(CNC(=O)c2ccc(CS(=O)Cc3ccc(Cl)cc3)o2)c1 (stereo not given)	none (no result: SARS PLpro yeast, Pf growth 96h, Pf growth 48h, HCV inh)
O=C(NC(Cc1cccc(F)c1)C(=O)O)C1CCCCC1 (stereo not given)	HCV inh 2.82µM
COc1cccc(NC(=O)CSc2nn3c(=O)c(C)nnc3s2)c1	Pf growth 96h 9.3µM, Pf growth 48h inconclusive
CCCCN(C(=O)c1ccc(N(C)S(=O)(=O)c2ccc(C)cc2)cc1)c1c(N)n(CC(C)C)c(=O)[nH]c1=O	none (no result: SARS PLpro yeast, Pf growth 96h, Sm TGR inh, Pf growth 48h)
O=C(CCn1cnc(-c2ccccc2)c1-c1ccccc1)N/N=C/c1ccc(O)cc1	HCMV antiviral inconclusive
CC(OC(=O)/C=C/c1cccc(F)c1)C(=O)NC1CCCCC1C (stereo not given)	none
NC(=O)C1(N2CCCCC2)CCN(C(=O)Nc2ccc(F)cc2)CC1	none (no result: SARS PLpro yeast, Pf growth 96h, Pf growth 48h, HCV inh)
O=C(NCc1ccc2c(c1)OCO2)c1cc(-c2ccccc2)nn1CC1CC(c2cccnc2)=NO1 (stereo not given)	none (no result: SARS PLpro yeast, Pf growth 96h, Sm TGR inh, Pf growth 48h)
c1ccc(CCNc2nc(-c3ccccn3)nc3ccccc23)cc1	Pf growth 96h 1.7µM, Pf growth 48h 1µM, HCMV antiviral -103, HCV inh 2.8µM
Cc1ccc(-n2c(C3CC3c3ccc(Cl)cc3)n[nH]c2=S)cc1 (stereo not given)	SARS PLpro yeast inconclusive, Pf growth 96h 9.3µM (no result: Pf growth 48h)
O=S(=O)(c1ccc(-c2csc(-c3cccnc3)n2)cc1)N1CCCCC1	Pf growth 48h inconclusive, HCMV antiviral -62.2, HCV inh inconclusive (no result: Pf growth 96h)
COC(=O)c1ccccc1NC(=O)c1ccc(COc2cc(C)cc(C)c2)o1	Pf growth 96h 4.15µM, Pf growth 48h inconclusive
CC1(c2nnc(-c3cccc(Cl)c3)o2)CC(c2ccc(F)cc2)=NO1 (stereo not given)	none (no result: SARS PLpro yeast, Pf growth 96h, Sm TGR inh, Pf growth 48h)
O=S(=O)(c1ccc(-c2csc(-c3cccnc3)n2)cc1)N1CCCC1	Pf growth 48h inconclusive, HCMV antiviral inconclusive
